Test [1] in a line: BSK_hDFCGF_SRB: Viability Assessment in the BioMAP Diversity Plus: hDFCGF Assay (AID 2283061).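 Further: cells exposed to compound for 24 h before the read.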 The note with it: primary human foreskin fibroblasts. In a few lines:
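Human foreskin primary fibroblasts were treated with compound and assessed 24 h after dosing. Total protein was measured by sulforhodamine B staining (0.1% SRB after 10% TCA fixation, 560 nm read) as a cytotoxicity marker, with bidirectional fitting against DMSO baseline.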

Read-out in test [2]: TIMP metallopeptidase inhibitor 1 (TIMP1), TIMP1 (gene 7076)
The test is described as follows: BSK_hDFCGF_TIMP1: BioMAP Diversity Plus: hDFCGF Assay for TIMP metallopeptidase inhibitor 1 (TIMP1) Biomarker Activity (AID 2283062). Conditions: primary human foreskin fibroblasts; actives raise or lower the signal. In a few lines: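 Primary human foreskin fibroblasts in the hDFCGF system were dosed with compound for 24 h, then TIMP-1 was measured by ELISA. Activity was fitted bidirectionally relative to DMSO control; parallel SRB staining assessed cytotoxicity.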

Read-out in test [3]: Monokine induced gamma interferon (MIG), CXCL9 (gene 4283)
Put plainly: BSK_hDFCGF_MIG: BioMAP Diversity Plus: hDFCGF Assay for Monokine induced gamma interferon (MIG) Biomarker Activity (AID 2283063). Conditions: primary human foreskin fibroblasts; actives raise or lower the signal. The procedure, abridged:
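ELISA read-out of MIG from primary human dermal fibroblasts 24 h post-dosing. Gain or loss of signal fitted bidirectionally, DMSO as baseline.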

Read-out in test [4]: Matrix Metallopeptidase 1 (MMP1), MMP1 (gene 4312)
Put plainly: BSK_hDFCGF_MMP1: BioMAP Diversity Plus: hDFCGF Assay for Matrix Metallopeptidase 1 (MMP1) Biomarker Activity (AID 2283064). Conditions: primary human foreskin fibroblasts; actives raise or lower the signal. The procedure, abridged:
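hDFCGF primary fibroblasts (human foreskin); chemical added; 24 h; MMP1 by ELISA; bidirectional fit vs DMSO.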

Read-out in test [5]: Vascular cell adhesion molecule 1 (VCAM1), VCAM1 (gene 7412)
Put plainly: BSK_hDFCGF_VCAM1: BioMAP Diversity Plus: hDFCGF Assay for Vascular cell adhesion molecule 1 (VCAM1) Biomarker Activity (AID 2283065).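 On AC50: VCAM-1 protein level quantified by ELISA after 24 h chemical exposure.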 The note with it: primary human foreskin fibroblasts; actives raise or lower the signal. In a few lines: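 Primary human foreskin fibroblasts (hDFCGF system) were dosed with chemical and VCAM-1 was measured by ELISA 24 h later. Bidirectional curve fitting used DMSO as negative control and activity baseline.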

Read-out in test [6]: Plasminogen activator inhibitor-1 (PAI1), SERPINE1 (gene 5054)
Put plainly: BSK_hDFCGF_PAI1: BioMAP Diversity Plus: hDFCGF Assay for Plasminogen activator inhibitor-1 (PAI1) Biomarker Activity (AID 2283066). Conditions: primary human foreskin fibroblasts; actives raise or lower the signal. In a few lines:
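Primary dermal fibroblasts (human foreskin), hDFCGF system; compound 24 h; PAI-1 by ELISA; bidirectional fit vs DMSO control.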

Read-out in test [7]: Intercellular Adhesion Molecule 1 (ICAM1), ICAM1 (gene 3383)
The test is described as follows: BSK_KF3CT_ICAM1: BioMAP Diversity Plus: KF3CT Assay for Intercellular Adhesion Molecule 1 (ICAM1) Biomarker Activity (AID 2283067). Conditions: primary human keratinocytes with fibroblasts; actives raise or lower the signal. In a few lines: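 Human keratinocyte plus foreskin fibroblast primary co-culture was exposed to chemical for 24 h. ICAM-1 was then quantified by ELISA, and the data were fit bidirectionally against DMSO as the negative control and baseline.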

Read-out in test [8]: Interferon-gamma inducible Protein 10 (IP10), CXCL10 (gene 3627)
The test is described as follows: BSK_KF3CT_IP10: BioMAP Diversity Plus: KF3CT Assay for Interferon-gamma inducible Protein 10 (IP10) Biomarker Activity (AID 2283068). The note with it: primary human keratinocytes with fibroblasts; actives raise or lower the signal. In a few lines: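 Human keratinocyte plus foreskin fibroblast primary co-culture exposed to test chemical for 24 h; IP-10 measured by ELISA. Concentration-response fitted bidirectionally against DMSO control as baseline.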

A short description of test [9]: BSK_KF3CT_SRB: Viability Assessment in the BioMAP Diversity Plus: KF3CT Assay (AID 2283069).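 Further: fitted for both signal gain and loss against DMSO baseline.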 The note with it: primary human keratinocytes with fibroblasts. The procedure, abridged:
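Keratinocytes co-cultured with foreskin fibroblasts (human primary); chemical added, 24 h; fix 10% TCA, stain 0.1% SRB, A560. Bidirectional fit vs DMSO.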

Read-out in test [10]: Interleukin-1 alpha (IL1a), IL1A (gene 3552)
Put plainly: BSK_KF3CT_IL1a: BioMAP Diversity Plus: KF3CT Assay for Interleukin-1 alpha (IL1a) Biomarker Activity (AID 2283070). The note with it: primary human keratinocytes with fibroblasts; actives raise or lower the signal. In a few lines: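 Chemicals were dosed onto co-cultured human keratinocytes and foreskin fibroblasts, IL-1a was quantified by ELISA at 24 h, and activity was fitted in both directions relative to DMSO controls.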

Read-out in test [11]: TIMP metallopeptidase inhibitor 2 (TIMP2), TIMP2 (gene 7077)
The test is described as follows: BSK_KF3CT_TIMP2: BioMAP Diversity Plus: KF3CT Assay for TIMP metallopeptidase inhibitor 2 (TIMP2) Biomarker Activity (AID 2283071). Conditions: primary human keratinocytes with fibroblasts; actives raise or lower the signal. In a few lines:
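Cells: human keratinocytes co-cultured with foreskin fibroblasts. Treat with chemical, 24 h. Measure TIMP-2 by ELISA; fit curves bidirectionally vs DMSO baseline.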

Read-out in test [12]: Transforming growth factor beta 1 (TGFb1), TGFB1 (gene 7040)
Put plainly: BSK_KF3CT_TGFb1: BioMAP Diversity Plus: KF3CT Assay for Transforming growth factor beta 1 (TGFb1) Biomarker Activity (AID 2283072). Conditions: primary human keratinocytes with fibroblasts; actives raise or lower the signal. The procedure, abridged: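 Primary human skin cells (keratinocytes, foreskin fibroblasts) were co-cultured, exposed to test chemical and sampled at 24 h. TGF-b1 levels were measured by ELISA and fitted bidirectionally relative to DMSO.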

Read-out in test [13]: Matrix Metallopeptidase 9 (MMP9), MMP9 (gene 4318)
Put plainly: BSK_KF3CT_MMP9: BioMAP Diversity Plus: KF3CT Assay for Matrix Metallopeptidase 9 (MMP9) Biomarker Activity (AID 2283074).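 On AC50: MMP9 protein level quantified by ELISA in the co-culture.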 Conditions: primary human keratinocytes with fibroblasts; actives raise or lower the signal. The procedure, abridged: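 Human keratinocyte/foreskin fibroblast co-culture; compound added; 24 h; MMP-9 by ELISA; bidirectional fit vs DMSO baseline.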

Read-out in test [14]: urokinase plasminogen activator (uPA), PLAU (gene 5328)
The test is described as follows: BSK_KF3CT_uPA: BioMAP Diversity Plus: KF3CT Assay for urokinase plasminogen activator (uPA) Biomarker Activity (AID 2283075). Conditions: primary human keratinocytes with fibroblasts; actives raise or lower the signal. In a few lines: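 ELISA readout of uPA, analyzed for signal gain or loss relative to DMSO, from a human primary keratinocyte–foreskin fibroblast co-culture measured 24 h after chemical treatment.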

Read-out in the next test: CD40, CD40 (gene 958)
Put plainly: BSK_LPS_CD40: BioMAP Diversity Plus: LPS Assay for CD40 Biomarker Activity (AID 2283076). Conditions: primary human HUVEC with PBMC; actives raise or lower the signal. The procedure, abridged: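 Primary human umbilical vein endothelial cells co-cultured with peripheral blood mononuclear cells, LPS-stimulated, were dosed with chemical and read 24 h later. CD40 levels were measured by ELISA and fitted bidirectionally against DMSO as negative control and baseline.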

Read-out in test [15]: E-selectin (Homo sapiens) (UniProt P16581)
The test is described as follows: BSK_LPS_Eselectin: BioMAP Diversity Plus: LPS Assay for Eselectin Biomarker Activity (AID 2283077). The note with it: primary human HUVEC with PBMC; actives raise or lower the signal. In a few lines:
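Human umbilical vein endothelial cells co-cultured with peripheral blood mononuclear cells under LPS stimulation; E-selectin measured by ELISA 24 h after chemical dosing. Activity fitted bidirectionally against DMSO as negative control and baseline.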

Read-out in test [16]: Interleukin-8 (IL8), CXCL8 (gene 3576)
Put plainly: BSK_LPS_IL8: BioMAP Diversity Plus: LPS Assay for Interleukin-8 (IL8) Biomarker Activity (AID 2283078). The note with it: primary human HUVEC with PBMC; actives raise or lower the signal. The procedure, abridged:
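Human umbilical vein endothelial cells co-cultured with PBMC were stimulated with LPS; IL-8 levels were measured by ELISA 24 h after chemical dosing. Activity was fitted bidirectionally against DMSO as negative control and baseline.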

Test [17] can be described thus: BSK_LPS_SRB: Viability Assessment in the BioMAP Diversity Plus: LPS Assay (AID 2283079).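 Further: total protein by sulforhodamine B absorbance as a cytotoxicity measure; measured one day after compound addition; fitted in both directions against DMSO so loss or gain of signal counts.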 The note with it: primary human HUVEC with PBMC. The procedure, abridged:
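Human umbilical vein endothelial cells co-cultured with PBMC (LPS system) were dosed for 24 h. Total protein was stained with 0.1% sulforhodamine B after 10% TCA fixation, read at 560 nm, and fitted bidirectionally against DMSO baseline.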

Read-out in test [18]: Interleukin-1 alpha (IL1a), IL1A (gene 3552)
The test is described as follows: BSK_LPS_IL1a: BioMAP Diversity Plus: LPS Assay for Interleukin-1 alpha (IL1a) Biomarker Activity (AID 2283080). The note with it: primary human HUVEC with PBMC; actives raise or lower the signal. In a few lines: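 Human umbilical vein endothelial cells co-cultured with peripheral blood mononuclear cells were LPS-stimulated and exposed to test chemicals for 24 h. IL-1 alpha was quantified by ELISA, with bidirectional curve fitting against DMSO as the negative control and baseline.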

Read-out in test [19]: C-C motif chemokine 2 (Homo sapiens) (UniProt P13500)
The test is described as follows: BSK_KF3CT_MCP1: BioMAP Diversity Plus: KF3CT Assay for Monocyte Chemoattractant Protein 1 (MCP1/CCL2) Biomarker Activity (AID 2283073). Conditions: primary human keratinocytes with fibroblasts; actives raise or lower the signal. The procedure, abridged:
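Human keratinocyte plus foreskin fibroblast primary co-culture exposed to chemical for 24 h. MCP-1 levels measured by ELISA. Bidirectional curve fitting relative to DMSO negative control as baseline.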

Calls of active or inactive are those of the source. How the source made its calls: active means hit-call score of the fitted dose curve at least 0.9, where 1 is the maximum; inactive means score below 0.9.

Chain of E-selectin (Homo sapiens) (P16581 whole entry, looked up): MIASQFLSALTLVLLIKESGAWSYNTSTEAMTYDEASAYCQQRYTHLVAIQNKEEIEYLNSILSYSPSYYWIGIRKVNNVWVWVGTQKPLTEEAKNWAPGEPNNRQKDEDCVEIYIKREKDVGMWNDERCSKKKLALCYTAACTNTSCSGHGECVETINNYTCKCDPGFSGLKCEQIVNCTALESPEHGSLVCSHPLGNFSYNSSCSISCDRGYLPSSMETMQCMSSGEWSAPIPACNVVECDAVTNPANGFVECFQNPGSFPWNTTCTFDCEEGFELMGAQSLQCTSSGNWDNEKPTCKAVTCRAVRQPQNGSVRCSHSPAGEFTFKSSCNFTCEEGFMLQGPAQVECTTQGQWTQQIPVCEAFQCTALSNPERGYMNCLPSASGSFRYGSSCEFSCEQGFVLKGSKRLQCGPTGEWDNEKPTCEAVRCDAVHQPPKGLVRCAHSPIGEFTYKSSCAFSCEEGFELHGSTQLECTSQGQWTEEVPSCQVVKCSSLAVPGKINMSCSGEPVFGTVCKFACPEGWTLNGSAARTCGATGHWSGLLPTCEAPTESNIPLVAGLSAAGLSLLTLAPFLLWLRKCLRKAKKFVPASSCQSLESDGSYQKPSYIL

For `c1ccc(-c2ccccc2)cc1`, the outcome in [1], in [2], in test [3], in test [4], in test [5] and in test [6] was inactive. For the same compound, the result in test [7], in test [8], in test [9], in test [10], in test [11] and in test [12] was inactive. In addition, the outcome in test [13] was “inactive”; in test [14], “inactive”; with CD40, CD40 (gene 958) it was “inactive”; in test [15], “inactive”; in [16], “inactive”; in test [17], “inactive”. The outcome in test [18] was inactive.
In the case of `O=C(N[C@H]1CN2CCC1CC2)c1cc2ccoc2cn1`, the outcome in test [1], in test [2], in test [3], in test [4], in test [5] and in test [6] was inactive. Also, the result in [7], in test [8], in test [9], in test [10], in test [11] and in [12] was inactive. The outcome was “inactive” in test [13]; “inactive” in [14]; “inactive” with CD40, CD40 (gene 958); “inactive” in [15]; “inactive” in [16]; “inactive” in [17]. Moreover, the result in [18] was inactive.
`Cc1ccccc1[N+](=O)[O-]`: the outcome in test [1], in test [2], in [3], in [4], in [6] and in test [7] was inactive. Besides, the result in test [8], in test [9], in [10], in test [11], in test [12] and in test [19] was inactive. Besides, the outcome in [13] is “inactive”; in test [14], “inactive”; with CD40, CD40 (gene 958), “inactive”; in test [15], “inactive”; in [16], “inactive”; in test [17], “inactive”. Moreover, in [18], the outcome was inactive.
For the compound `CC(C)C(=O)OCC(C)(C)C(OC(=O)C(C)C)C(C)C` (centres undefined), the result in [1], in test [2], in [3], in test [4], in test [5] and in [6] was inactive. In addition, the result in test [7], in test [8], in test [9], in test [10], in [11] and in [12] was inactive. In addition, the outcome in [13] is “inactive”; in test [14] it was “inactive”; in the test with CD40, CD40 (gene 958), “inactive”; in [15] it was “inactive”; in test [16] it was “inactive”; in [17], “inactive”. The outcome in test [18] was inactive.
Consider `CCOC(=O)C(O)(c1ccc(Cl)cc1)c1ccc(Cl)cc1`, for which the result in [1], in test [2], in [4], in test [7], in test [8] and in test [9] was inactive. Also, the result in test [10], in test [11], in test [12], in [19], in [13] and in [14] was inactive. In addition, the AC50 (as a rule, the midpoint of the concentration-response curve, whichever way the signal moves) was 14.3 µM (active) in test [3]; 26.9 µM (active) in test [5]; 13.2 µM (active) in test [6]; 26.1 µM (active) with CD40, CD40 (gene 958); 31.5 µM (active) in [15]; 35.2 µM (active) in [16]. Also, the AC50 was 34.2 µM (active) in test [17] and 30.3 µM (active) in [18].
Regarding `CCC(C)c1cc([N+](=O)[O-])cc([N+](=O)[O-])c1O` (centres undefined), the AC50 in [1] is 7.45 µM (active); in [6], 12 µM (active); in [8], 3.97 µM (active); in [13] it was 12.6 µM (active); in [15], 27 µM (active); in test [16], 27.5 µM (active). In addition, the AC50 in [17] was 20 µM (active); in [18], 29.2 µM (active). Moreover, the result in test [2], in test [3], in test [4], in test [5], in test [7] and in test [9] was inactive. For the same compound, the result in [10], in test [11], in test [12] and in test [14] was inactive.
